The supplement of paper PMC10849652
About 8,800 targets were measured; listed, in parts, are those with a hit and a random draw of the rest. About 0.5% of all pairs of compound and target were hits. Unmarked numbers belong to inactive results.

Tests used:
Assay in all cases: log2 fold change, soluble protein after heating vs DMSO (PISA); higher = thermal stabilisation; K562 lysate, 10 uM; active = over 0.2 and 3.5 SD of the protein, either way, in both replicates (recomputed)
[1] = compound: CS(=O)(=O)CCNCc1ccc(-c2ccc3ncnc(Nc4ccc(OCc5cccc(F)c5)c(Cl)c4)c3c2)o1 [lapatinib]
Summary of the method: (§1)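 Thermal stability, expressed as log-two fold change relative to solvent controls, is given from duplicates. Crude K562 extract in PBS pH 7.4 with 1 mM MgCl2, at 1 mg/mL protein, was treated with 10 μM compound for 30 min and heated in aliquots for 3 min across 48°C-58°C. After pooling, adjustment to 0.5% NP-40 at 4°C and centrifugation at 21,000xg for 90 min, supernatant protein was measured by TMTpro 16plex LC-MS/MS with channel sums equalised.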

[2] = compound: CS(=O)(=O)N1CCN(Cc2cc3nc(-c4cccc5[nH]ncc45)nc(N4CCOCC4)c3s2)CC1 [pictilisib]
Summary of the method: as §1

[3] = compound: C[C@@H](Oc1cc(-c2cnn(C3CCNCC3)c2)cnc1N)c1c(Cl)ccc(F)c1Cl [crizotinib]
Summary of the method: as §1

[4] = compound: C[C@H](C1=CC=C(C=C1)C(=O)NC2=C3C=CNC3=NC=C2)N
Summary of the method: as §1

[5] = compound: C[C@H](Nc1ncnc2nc[nH]c12)c1cc2cccc(Cl)c2c(=O)n1-c1ccccc1 [duvelisib]
Summary of the method: as §1

[6] = compound: Cc1cc(Nc2cc(CN3CCOCC3)c3nc(C)c(Cc4ccc(Cl)cc4F)n3n2)n[nH]1 [gandotinib]
Summary of the method: as §1

[7] = compound: Cc1cc(Nc2cc(N3CCN(C)CC3)nc(Sc3ccc(NC(=O)C4CC4)cc3)n2)n[nH]1 [tozasertib]
Summary of the method: as §1

[8] = compound: Cc1ccc(-n2nc(C(C)(C)C)cc2NC(=O)Nc2ccc(OCCN3CCOCC3)c3ccccc23)cc1 [doramapimod]
Summary of the method: as §1

[9] = compound: Cc1ccc(NC(=O)c2ccc(CN3CC[C@H](N(C)C)C3)c(C(F)(F)F)c2)cc1Nc1nccc(-c2cncnc2)n1 [bafetinib]
Summary of the method: as §1

[10] = compound: Cc1cccc(CC(=O)N2CCc3c2ccc(-c2cn(C)c4ncnc(N)c24)c3F)n1
Summary of the method: as §1

Chain of UniProt P55210 (P55210 whole entry, looked up): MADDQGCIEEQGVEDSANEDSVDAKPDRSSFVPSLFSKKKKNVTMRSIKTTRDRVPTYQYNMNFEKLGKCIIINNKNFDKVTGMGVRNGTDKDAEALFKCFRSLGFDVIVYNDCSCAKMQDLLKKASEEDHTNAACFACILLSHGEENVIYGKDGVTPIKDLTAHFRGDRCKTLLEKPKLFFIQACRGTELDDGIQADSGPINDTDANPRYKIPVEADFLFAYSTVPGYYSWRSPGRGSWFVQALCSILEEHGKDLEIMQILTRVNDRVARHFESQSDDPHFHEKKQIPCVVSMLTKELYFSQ
Chain of UniProt P30307 (P30307 whole entry, looked up): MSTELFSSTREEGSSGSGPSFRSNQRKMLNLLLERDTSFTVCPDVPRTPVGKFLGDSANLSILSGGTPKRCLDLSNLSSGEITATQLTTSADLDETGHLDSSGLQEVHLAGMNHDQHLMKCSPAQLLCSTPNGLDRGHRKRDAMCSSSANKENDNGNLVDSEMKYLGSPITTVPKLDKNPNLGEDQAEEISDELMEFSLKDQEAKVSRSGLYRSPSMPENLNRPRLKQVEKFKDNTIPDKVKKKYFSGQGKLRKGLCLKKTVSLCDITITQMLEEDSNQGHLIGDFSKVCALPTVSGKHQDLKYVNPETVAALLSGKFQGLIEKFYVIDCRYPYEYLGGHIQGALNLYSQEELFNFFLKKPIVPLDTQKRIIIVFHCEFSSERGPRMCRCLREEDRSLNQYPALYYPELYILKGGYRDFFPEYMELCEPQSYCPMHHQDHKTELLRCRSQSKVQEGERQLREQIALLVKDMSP
Chain of UniProt Q9H3Q1 (Q9H3Q1 whole entry, looked up): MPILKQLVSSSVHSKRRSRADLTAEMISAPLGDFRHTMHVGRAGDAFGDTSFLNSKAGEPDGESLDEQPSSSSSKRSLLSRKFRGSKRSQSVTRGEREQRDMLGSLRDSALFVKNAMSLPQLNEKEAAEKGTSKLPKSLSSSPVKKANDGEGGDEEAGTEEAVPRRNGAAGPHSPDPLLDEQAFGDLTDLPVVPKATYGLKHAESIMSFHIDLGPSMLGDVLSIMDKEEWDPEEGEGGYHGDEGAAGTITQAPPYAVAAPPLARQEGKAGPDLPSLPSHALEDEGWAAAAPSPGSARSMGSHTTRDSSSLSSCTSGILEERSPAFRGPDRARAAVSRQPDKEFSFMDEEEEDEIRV
Chain of UniProt Q13554 (Q13554 whole entry, looked up): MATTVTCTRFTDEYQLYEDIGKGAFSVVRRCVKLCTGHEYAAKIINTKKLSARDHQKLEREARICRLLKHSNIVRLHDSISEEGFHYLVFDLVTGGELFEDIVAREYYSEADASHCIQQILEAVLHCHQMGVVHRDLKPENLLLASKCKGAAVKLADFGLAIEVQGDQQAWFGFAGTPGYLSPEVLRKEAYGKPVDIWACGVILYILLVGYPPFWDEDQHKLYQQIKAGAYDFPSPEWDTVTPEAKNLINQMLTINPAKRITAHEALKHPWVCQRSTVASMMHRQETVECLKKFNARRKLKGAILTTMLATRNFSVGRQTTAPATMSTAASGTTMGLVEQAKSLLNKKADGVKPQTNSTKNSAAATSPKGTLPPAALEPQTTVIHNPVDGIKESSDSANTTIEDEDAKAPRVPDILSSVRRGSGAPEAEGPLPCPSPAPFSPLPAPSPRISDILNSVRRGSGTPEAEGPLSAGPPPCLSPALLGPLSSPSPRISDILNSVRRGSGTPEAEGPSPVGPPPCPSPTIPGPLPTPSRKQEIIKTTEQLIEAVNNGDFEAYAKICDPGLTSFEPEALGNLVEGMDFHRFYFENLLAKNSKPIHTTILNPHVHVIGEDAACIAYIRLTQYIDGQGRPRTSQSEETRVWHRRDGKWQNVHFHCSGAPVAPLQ
Chain of UniProt Q9BSU1 (Q9BSU1 whole entry, looked up): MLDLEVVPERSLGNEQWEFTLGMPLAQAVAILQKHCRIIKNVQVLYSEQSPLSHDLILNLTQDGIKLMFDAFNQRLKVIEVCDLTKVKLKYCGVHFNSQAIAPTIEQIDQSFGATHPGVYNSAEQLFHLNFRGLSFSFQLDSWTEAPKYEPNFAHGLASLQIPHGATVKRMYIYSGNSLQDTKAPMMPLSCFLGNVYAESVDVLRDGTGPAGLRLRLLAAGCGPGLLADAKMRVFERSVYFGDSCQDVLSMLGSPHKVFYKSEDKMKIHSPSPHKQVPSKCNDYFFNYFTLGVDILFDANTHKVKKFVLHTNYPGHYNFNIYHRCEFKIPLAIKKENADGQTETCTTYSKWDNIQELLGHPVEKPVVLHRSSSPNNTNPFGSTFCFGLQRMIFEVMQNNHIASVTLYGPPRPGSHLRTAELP
Chain of UniProt Q9H257 (Q9H257 whole entry, looked up): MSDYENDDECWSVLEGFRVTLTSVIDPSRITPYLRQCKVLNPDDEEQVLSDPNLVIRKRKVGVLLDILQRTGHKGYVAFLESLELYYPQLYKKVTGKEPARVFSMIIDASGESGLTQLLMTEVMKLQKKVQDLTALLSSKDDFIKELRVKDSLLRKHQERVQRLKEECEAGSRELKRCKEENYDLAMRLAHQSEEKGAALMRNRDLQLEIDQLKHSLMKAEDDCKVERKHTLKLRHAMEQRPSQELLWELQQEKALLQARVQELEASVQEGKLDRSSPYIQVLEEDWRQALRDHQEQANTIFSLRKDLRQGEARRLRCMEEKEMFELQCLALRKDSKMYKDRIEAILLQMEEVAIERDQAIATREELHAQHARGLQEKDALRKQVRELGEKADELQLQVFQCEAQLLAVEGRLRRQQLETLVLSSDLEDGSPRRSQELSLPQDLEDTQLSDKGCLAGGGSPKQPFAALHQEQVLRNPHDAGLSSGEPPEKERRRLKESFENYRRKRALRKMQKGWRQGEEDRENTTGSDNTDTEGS
Chain of UniProt Q5BKX5 (Q5BKX5 whole entry, looked up): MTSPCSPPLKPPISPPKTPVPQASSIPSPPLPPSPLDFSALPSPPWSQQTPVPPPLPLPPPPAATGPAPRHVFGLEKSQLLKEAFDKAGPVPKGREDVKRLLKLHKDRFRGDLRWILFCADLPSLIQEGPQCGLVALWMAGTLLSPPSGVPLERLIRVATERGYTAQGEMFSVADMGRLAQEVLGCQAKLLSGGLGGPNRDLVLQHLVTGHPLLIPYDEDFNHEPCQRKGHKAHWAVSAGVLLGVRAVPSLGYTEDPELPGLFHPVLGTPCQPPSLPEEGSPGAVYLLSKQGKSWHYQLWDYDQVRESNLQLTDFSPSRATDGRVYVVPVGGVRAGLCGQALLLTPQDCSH
Chain of UniProt P23634 (P23634 whole entry, looked up): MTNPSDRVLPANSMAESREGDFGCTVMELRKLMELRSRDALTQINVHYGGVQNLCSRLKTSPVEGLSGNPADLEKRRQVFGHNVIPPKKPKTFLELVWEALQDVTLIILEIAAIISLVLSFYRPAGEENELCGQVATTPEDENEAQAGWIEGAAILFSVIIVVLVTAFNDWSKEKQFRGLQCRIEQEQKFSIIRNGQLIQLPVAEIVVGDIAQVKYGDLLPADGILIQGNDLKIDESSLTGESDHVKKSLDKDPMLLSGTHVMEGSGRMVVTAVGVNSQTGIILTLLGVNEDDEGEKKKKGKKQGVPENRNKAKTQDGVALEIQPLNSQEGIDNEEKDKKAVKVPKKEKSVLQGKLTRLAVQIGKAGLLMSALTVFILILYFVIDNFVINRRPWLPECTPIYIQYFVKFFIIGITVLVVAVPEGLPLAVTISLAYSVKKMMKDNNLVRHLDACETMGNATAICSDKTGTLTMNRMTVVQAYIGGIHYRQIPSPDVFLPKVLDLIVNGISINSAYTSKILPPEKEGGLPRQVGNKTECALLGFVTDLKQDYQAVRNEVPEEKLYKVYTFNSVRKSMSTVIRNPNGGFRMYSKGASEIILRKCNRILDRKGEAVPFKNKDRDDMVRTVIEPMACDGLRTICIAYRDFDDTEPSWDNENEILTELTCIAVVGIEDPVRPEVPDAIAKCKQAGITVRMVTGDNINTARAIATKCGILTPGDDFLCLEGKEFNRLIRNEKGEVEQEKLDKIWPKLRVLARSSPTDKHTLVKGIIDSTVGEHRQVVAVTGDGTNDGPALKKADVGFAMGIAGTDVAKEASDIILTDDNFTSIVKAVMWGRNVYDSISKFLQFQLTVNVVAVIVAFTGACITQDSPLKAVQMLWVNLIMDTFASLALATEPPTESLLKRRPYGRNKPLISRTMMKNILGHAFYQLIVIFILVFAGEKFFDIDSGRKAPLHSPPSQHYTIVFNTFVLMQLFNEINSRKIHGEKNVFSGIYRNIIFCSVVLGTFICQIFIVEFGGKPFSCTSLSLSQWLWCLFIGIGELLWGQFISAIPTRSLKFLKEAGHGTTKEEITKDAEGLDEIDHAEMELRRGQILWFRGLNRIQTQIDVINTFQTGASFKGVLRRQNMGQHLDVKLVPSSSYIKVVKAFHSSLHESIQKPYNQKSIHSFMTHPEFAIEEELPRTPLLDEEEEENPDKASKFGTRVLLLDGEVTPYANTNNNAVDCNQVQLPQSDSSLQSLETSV
Chain of UniProt Q8WYN0 (Q8WYN0 whole entry, looked up): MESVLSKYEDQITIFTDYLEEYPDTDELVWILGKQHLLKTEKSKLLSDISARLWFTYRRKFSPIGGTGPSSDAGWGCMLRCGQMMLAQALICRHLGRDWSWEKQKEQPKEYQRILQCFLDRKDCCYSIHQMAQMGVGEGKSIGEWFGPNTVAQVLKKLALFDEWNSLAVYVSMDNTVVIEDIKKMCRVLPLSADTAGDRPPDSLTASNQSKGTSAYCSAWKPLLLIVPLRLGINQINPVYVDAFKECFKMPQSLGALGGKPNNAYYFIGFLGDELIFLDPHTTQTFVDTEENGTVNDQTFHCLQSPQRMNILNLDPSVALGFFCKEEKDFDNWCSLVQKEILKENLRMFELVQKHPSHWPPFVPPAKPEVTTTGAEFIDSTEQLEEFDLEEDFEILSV
Chain of UniProt Q9HB09 (Q9HB09 whole entry, looked up): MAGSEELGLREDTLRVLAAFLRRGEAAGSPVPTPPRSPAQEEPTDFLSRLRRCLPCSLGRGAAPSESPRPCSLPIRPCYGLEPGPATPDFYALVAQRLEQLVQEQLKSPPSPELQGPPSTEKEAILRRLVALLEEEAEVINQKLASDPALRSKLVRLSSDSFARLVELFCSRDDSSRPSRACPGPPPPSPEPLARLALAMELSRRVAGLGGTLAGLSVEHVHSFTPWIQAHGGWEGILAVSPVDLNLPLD

Row | Target | log2 fold change [1] | log2 fold change [2] | log2 fold change [3] | log2 fold change [4] | log2 fold change [5] | log2 fold change [6] | log2 fold change [7] | log2 fold change [8] | log2 fold change [9] | log2 fold change [10]
1 | CBFA2T3 (UniProt O75081) | 0.041 | -0.038 | 0.013 | 0.017 | 0.006 | -0.001 | -0.014 | 0.007 | -0.007 | 0.05
2 | ATP2B4 (UniProt P23634) | -0.022 | -0.018 | 0.018 | -0.166 | 0.053 | 0.082 | 0.046 | 0.049 | -0.125 | 0.221 (active)
3 | CBX1 (UniProt P83916) | 0.052 | -0.006 | 0.023 | 0.279 (active) | 0.03 | -0.143 | -0.05 | -0.034 | 0.025 | -0.138
4 | CCDC51 (UniProt Q96ER9) | -0.038 | -0.055 | -0.01 | 0.259 (active) | -0.034 | -0.217 (active) | 0.007 | -0.053 | -0.106 | -0.232
5 | CDC42EP4 (UniProt Q9H3Q1) | 0.031 | 0.029 | -0.017 | -0.047 | -0.029 | 0.223 (active) | -0.017 | 0.157 | -0.027 | 0.102
6 | C19orf54 (UniProt Q5BKX5) | -0.003 | -0.089 | -0.019 | -0.011 | -0.076 | -0.046 | -0.008 | -0.036 | -0.01 | 0.027
7 | BRAT1 (UniProt Q6PJG6) | 0.026 | -0.013 | -0.103 | 0 | -0.001 | -0.1 | 0.017 | 0.052 | -0.014 | 0.038
8 | ATG7 (UniProt O95352) | 0.006 | -0.002 | -0.015 | -0.037 | 0 | -0.035 | -0.015 | 0.02 | -0.024 | 0.006
9 | BMS1 (UniProt Q14692) | -0.029 | -0.052 | -0.058 | -0.018 | -0.036 | 0.043 | 0.018 | 0.047 | -0.032 | 0.045
10 | CDKN1B (UniProt P46527) | 0.083 | -0.043 | 0.139 | 0.047 | -0.06 | -0.161 | -0.005 | -0.04 | -0.106 | -0.059
11 | C9orf72 (UniProt Q96LT7) | 0.061 | -0.112 | 0.082 | -0.075 | -0.072 | 0.035 | -0.196 | 0.03 | -0.043 | -0.009
12 | CEP76 (UniProt Q8TAP6) | -0.031 | -0.073 | -0.106 | -0.063 | 0.141 | 0.007 | 0.079 | 0.085 | -0.115 | 0.027
13 | CCNY (UniProt Q8ND76) | -0.061 | -0.044 | -0.035 | -0.094 | -0.057 | 0.081 | 0.056 | 0.033 | -0.073 | 0.054
14 | CDK5RAP2 (UniProt Q96SN8) | -0.182 | -0.04 | -0.035 | -0.032 | 0.023 | -0.092 | 0.024 | 0.003 | 0 | 0.084
15 | CAD (UniProt P27708) | -0.023 | -0.02 | -0.038 | -0.024 | -0.011 | -0.019 | 0 | 0.02 | -0.052 | 0.07
16 | ATP5PF isoform 2 (UniProt P18859) | 0.04 | -0.088 | 0.054 | 0.591 (active) | -0.021 | -0.185 | -0.018 | -0.083 | 0.221 | -0.19
17 | CARD9 (UniProt Q9H257) | -0.048 | -0.035 | -0.053 | -0.016 | -0.009 | -0.032 | 0.022 | 0.032 | -0.145 | 0.03
18 | ATG4A (UniProt Q8WYN0) | -0.017 | -0.02 | -0.033 | -0.061 | -0.009 | -0.025 | 0.044 | 0.008 | -0.014 | 0.063
19 | CAMK2B (UniProt Q13554) | 0.024 | 0.053 | – | -0.045 | -0.011 | 0.072 | -0.046 | -0.03 | 0.003 | 0.055
20 | CAPNS1 (UniProt U3KPR7) | -0.052 | -0.083 | – | – | – | – | – | – | -0.194 | –
21 | ATM (UniProt Q13315) | -0.018 | -0.055 | -0.045 | -0.112 | -0.035 | 0.014 | -0.04 | 0.051 | -0.01 | 0.08
22 | ATAD1 (UniProt Q8NBU5) | -0.158 | 0.012 | -0.022 | -0.081 | -0.051 | 0.386 (active) | 0.017 | 0.015 | -0.008 | 0.012
23 | BCAR1 isoform 6 (UniProt P56945) | -0.044 | 0.003 | 0.003 | 0.071 | 0.008 | -0.113 | 0.01 | -0.039 | -0.073 | -0.104
24 | CDK11A (UniProt Q9UQ88) | 0.104 | -0.02 | 0.092 | 0.049 | -0.003 | 0.122 | – | -0.072 | -0.033 | -0.093
25 | CASP7 isoform 3 (UniProt P55210) | -0.055 | 0.037 | -0.07 | – | 0.009 | – | 0.049 | 0.029 | -0.054 | –
26 | C16orf70 (UniProt Q9BSU1) | -0.002 | -0.076 | 0.058 | – | -0.013 | – | 0.018 | 0.116 | -0.045 | –
27 | CDC25C (UniProt P30307) | -0.118 | -0.025 | – | -0.049 | -0.021 | -0.109 | 0.03 | -0.003 | 0.038 | 0.013
28 | CASP9 (UniProt P55211) | 0.003 | 0.011 | -0.047 | -0.036 | 0.036 | -0.027 | 0.017 | 0.009 | -0.069 | 0.082
29 | BCL2L12 (UniProt Q9HB09) | 0.164 | -0.184 | 0.01 | 0.045 | 0.009 | -0.003 | -0.056 | -0.016 | -0.296 | 0.057
